Test results as given in the supplement of paper PMC12669032.
Unmarked numbers belong to inactive results.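 Rule for the calls: active = AUC reduced over 20% with Padj below 0.05 in at least 2 of 3 replicates; inactive = otherwise.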

How the values were obtained:
Assay in all cases: growth AUC relative to DMSO control (median of replicates) (fraction); higher = more growth (less inhibition), active = hit call of the paper
Conditions in all cases: 20 µM; 24 h
Akkermansia muciniphila = tested on: Akkermansia muciniphila
Method in brief: (§1)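 Gut bacterial monocultures were grown anaerobically at 37 °C in mGAM from a starting OD600 of 0.05 with 20 µM compound (1% DMSO), in round-bottom 96-well plates under pierced gas-permeable seals, and OD600 was read hourly for 24 h. With the minimum OD set to 0, area under the growth curve was normalised to the plate median of solvent-only wells, or to row and column medians on the industrial chemical plate. Each value is the median of three biological replicates grown on separate days.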

Bacteroides caccae = tested on: Bacteroides caccae
Method in brief: as §1

Bacteroides clarus = tested on: Bacteroides clarus
Method in brief: as §1

Bacteroides dorei = tested on: Bacteroides dorei
Method in brief: as §1

Bacteroides stercoris = tested on: Bacteroides stercoris
Method in brief: as §1

[1] = tested on: Bacteroides thetaiotaomicron
Method in brief: as §1

Bacteroides uniformis = tested on: Bacteroides uniformis
Method in brief: as §1

[2] = tested on: Bifidobacterium longum subsp. longum
Method in brief: as §1

Clostridium difficile = tested on: Clostridium difficile
Method in brief: as §1

Collinsella aerofaciens = tested on: Collinsella aerofaciens
Method in brief: as §1

Coprococcus comes = tested on: Coprococcus comes
Method in brief: as §1

Escherichia coli ED1a = tested on: Escherichia coli ED1a
Method in brief: as §1

Escherichia coli IAI1 = tested on: Escherichia coli IAI1
Method in brief: as §1

Eubacterium rectale = tested on: Eubacterium rectale
Method in brief: as §1

[3] = tested on: Fusobacterium nucleatum subsp. animalis
Method in brief: as §1

Lactobacillus gasseri = tested on: Lactobacillus gasseri
Method in brief: as §1

Lactobacillus paracasei = tested on: Lactobacillus paracasei
Method in brief: as §1

Odoribacter splanchnicus = tested on: Odoribacter splanchnicus
Method in brief: as §1

[4] = tested on: Parabacteroides distasonis
Method in brief: as §1

Parabacteroides merdae = tested on: Parabacteroides merdae
Method in brief: as §1

Row | SMILES | growth AUC (Akkermansia muciniphila) | growth AUC (Bacteroides caccae) | growth AUC (Bacteroides clarus) | growth AUC (Bacteroides dorei) | growth AUC (Bacteroides stercoris) | growth AUC [1] | growth AUC (Bacteroides uniformis) | growth AUC [2] | growth AUC (Clostridium difficile) | growth AUC (Collinsella aerofaciens) | growth AUC (Coprococcus comes) | growth AUC (Escherichia coli ED1a) | growth AUC (Escherichia coli IAI1) | growth AUC (Eubacterium rectale) | growth AUC [3] | growth AUC (Lactobacillus gasseri) | growth AUC (Lactobacillus paracasei) | growth AUC (Odoribacter splanchnicus) | growth AUC [4] | growth AUC (Parabacteroides merdae)
1 | N#Cc1nn(-c2c(Cl)cc(C(F)(F)F)cc2Cl)c(N)c1SC(F)(F)F | 1.01 | 0.941 | 0.858 | 0.899 | 1.14 | 0.953 | 0.928 | 1.09 | 0.909 | 0.942 | 0.857 | 1.02 | 0.985 | 0.687 (active) | 0.96 | 0.729 (active) | 1.04 | 0.571 (active) | 0.751 (active) | 0.868
2 | CCNc1nc(Cl)nc(NC(C)(C)C#N)n1 | 0.889 | 1.02 | 0.983 | 1.04 | 0.946 | 0.998 | 0.986 | 0.946 | 1.05 | 0.997 | 0.988 | 1.02 | 0.988 | 0.889 | 0.949 | 1.19 | 0.968 | 0.985 | 1 | 1.01
3 | CNC(=O)Oc1cccc(N=CN(C)C)c1.Cl | 1.18 | 1.03 | 1.03 | 1.02 | 1.12 | 1.02 | 0.993 | 1.06 | 1.02 | 1.04 | 1.04 | 1 | 1.05 | 1.04 | 1.07 | 1.02 | 1.04 | 1.02 | 1.03 | 1.02
4 | N#Cc1c(O)c(Cl)c(Cl)c(C#N)c1Cl | 1.02 | 0.98 | 0.979 | 0.969 | 0.979 | 0.995 | 0.784 (active) | 1.02 | 1.02 | 0.985 | 1.02 | 0.989 | 0.987 | 0.938 | 0.868 | 1.02 | 0.986 | 0.912 | 1.03 | 0.994
5 | C=CCC1=C(C)C(OC(=O)[C@@H]2[C@@H](C=C(C)C)C2(C)C)CC1=O (stereo not given in full) | 1.01 | 0.983 | 1.02 | 1.05 | 1.08 | 0.96 | 1.01 | 1 | 1.04 | 1.03 | 1.03 | 1.01 | 0.988 | 0.919 | 1 | 0.962 | 0.968 | 1.07 | 0.9 | 0.999
6 | C[C@@H](Oc1ccc(Oc2cnc3cc(Cl)ccc3n2)cc1)C(=O)O | 1.07 | 0.938 | 1.05 | 1 | 1.29 | 0.986 | 0.988 | 0.964 | 0.989 | 0.976 | 1.05 | 1.02 | 1 | 0.987 | 1.08 | 0.997 | 1.04 | 0.97 | 0.983 | 1.03
7 | O=C(O)c1ccc(=O)[nH]c1 | 1.06 | 1.02 | 1.01 | 1.02 | 0.972 | 0.984 | 1.01 | 1 | 1.01 | 0.977 | 0.999 | 0.99 | 1.03 | 0.976 | 0.982 | 0.972 | 0.987 | 0.985 | 1.02 | 0.983
8 | CN(C)C(=O)Nc1cccc(C(F)(F)F)c1 | 0.966 | 0.97 | 0.983 | 0.991 | 0.911 | 0.967 | 1.02 | 0.961 | 1.02 | 0.997 | 0.965 | 1.01 | 0.986 | 1.01 | 1.05 | 1.05 | 0.985 | 1.07 | 0.961 | 1
9 | CC(C)c1ccc(NC(=O)N(C)C)cc1 | 1.04 | 0.978 | 0.987 | 1.02 | 0.937 | 1.02 | 1.02 | 1.18 | 0.995 | 0.947 | 0.979 | 0.972 | 0.97 | 1.05 | 1.07 | 0.934 | 0.98 | 1.12 | 0.998 | 0.935
10 | CSC1=N[C@@](C)(c2ccccc2)C(=O)N1Nc1ccccc1 | 1.05 | 0.978 | 0.967 | 0.985 | 1.26 | 0.961 | 0.986 | 1.04 | 0.997 | 0.99 | 0.988 | 1.01 | 0.993 | 1.08 | 1.2 | 0.853 | 0.968 | 0.924 | 0.872 | 0.953
11 | Cc1cc(OC(=O)N(C)C)nn1C(=O)N(C)C | 0.959 | 1.02 | 0.992 | 0.968 | 1.09 | 1.02 | 0.979 | 0.988 | 1.01 | 1.02 | 1.03 | 0.996 | 0.971 | 1.01 | 1.03 | 0.992 | 0.963 | 0.935 | 1.11 | 0.966
12 | CCc1cnc(C2=NC(C)(C(C)C)C(=O)N2)c(C(=O)O)c1 (stereo not given) | 0.891 | 1.01 | 0.971 | 0.951 | 0.985 | 0.981 | 1.01 | 0.937 | 0.993 | 0.983 | 0.975 | 0.995 | 1 | 0.962 | 0.981 | 1.04 | 0.924 | 0.961 | 0.989 | 1.01
13 | Cc1ccc(N(SC(F)(Cl)Cl)S(=O)(=O)N(C)C)cc1 | 0.918 | 1 | 1 | 1.04 | 1.02 | 1.02 | 1.03 | 1.03 | 0.991 | 0.989 | 1.02 | 0.974 | 0.982 | 1.03 | 1 | 1.07 | 1 | 1.02 | 1.06 | 1.04
14 | COP(=O)(OC)O/C(=C/Br)c1ccc(Cl)cc1Cl | 1.06 | 1 | 0.978 | 0.979 | 1.02 | 0.96 | 0.961 | 1.03 | 0.983 | 1 | 1.01 | 0.981 | 1 | 1 | 1.07 | 0.885 | 1.01 | 1.03 | 0.883 | 0.963
15 | CC(C)=CC1C(C(=O)OCN2C(=O)C3=C(CCCC3)C2=O)C1(C)C (stereo not given) | 0.932 | 0.916 | 0.924 | 0.976 | 0.877 | 0.965 | 0.97 | 0.741 | 0.959 | 0.955 | 0.953 | 0.995 | 0.97 | 0.938 | 0.85 | 0.993 | 0.918 | 0.963 | 0.935 | 0.972
16 | CCS(=O)(=O)Oc1ccc2c(c1)C(C)(C)CO2 | 0.972 | 1 | 0.967 | 1.01 | 1.01 | 0.99 | 1.01 | 1.04 | 1.03 | 1.01 | 1.08 | 1.02 | 1.02 | 0.83 | 0.966 | 1.06 | 1 | 1.07 | 1.03 | 0.963
